Data reported in PubChem BioAssay (NCATS).
Records with an inconclusive call do not appear. The source made the active and inactive calls. Unless noted, calls follow the shape of the dose curve; as a rule, active = well fitted curve in the direction sought with a large enough effect; inconclusive = small, poorly fitted or top-dose-only effect, or another doubt; inactive = no such curve, though single readings can be large; an effect the other way counts as inactive or inconclusive.

Assays:
[1] = AP1 Signaling Pathway (AID 357; active = well fitted curve in either direction with a large enough effect, not every such curve was filed as active;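 also: ME-180 reporter cells stimulated with EGF at its EC50 level; % is scaled to controls: 0 for no effect and ±100 for the full control effect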); details: ME-180 AP-1-bla reporter, EGF-induced, beta-lactamase ratio, 5 h; at 7.69 µM (top of the series) unless noted
Summary of the method: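 In this screen, ME-180 cells in Opti-MEM with 0.5% dialyzed FBS received EC50 EGF and compound titrations for 5 h. AP-1 reporter beta-lactamase was detected via CCF4 ratio, giving AC50 for positive and negative modulators.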

[2] = target: Cytochrome P450 1A2 (Homo sapiens) (UniProt P05177); assay: p450-cyp1a2 (AID 410; calls by dose curve; also: potency is read from the fitted curve at half-maximal effect;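 as to activity change, negative = inhibition: -100% = full effect of reference inhibitor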)
Summary of the method: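 Luminescent readout of luciferin formed from Luciferin-ME by human CYP1A2; data normalized against complete inhibition by 57 uM furafylline. Enzyme 20nM, substrate 100uM at Km, 100mM KPO4 buffer, 60 min reaction at room temperature.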

[3] = NFAT Signaling Pathway (AID 444; active = well fitted curve in either direction with a large enough effect, not every such curve was filed as active;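 also: carbachol stimulus at about its EC50 of 1 µM final; % is scaled to controls: 0 for no effect and ±100 for the full control effect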); details: Jurkat NFAT-bla M1, carbachol, beta-lactamase ratio, 5 h; at 7.69 µM (top of the series) unless noted
Summary of the method: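 Read-out: CCF4 FRET ratio (460 nm/530 nm) after 1 h RT dye loading, used for %activity and AC50 from titration series. Cells: Jurkat NFAT-β-lactamase/M1 line, treated with compound plus 1 uM carbachol for 5 h, 37 °C.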

[4] = Stat Signaling Pathway (AID 446; active = well fitted curve in either direction with a large enough effect, not every such curve was filed as active;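 also: ME-180 cervical cancer cells given 40 pM IL-6 alongside compound; SIE-controlled beta-lactamase reporter measured as 460/530 nm FRET emission ratio; % is scaled to controls: 0 for no effect and ±100 for the full control effect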); details: ME-180 SIE beta-lactamase reporter, IL-6 stimulated, 5 h; at 7.69 µM (top of the series) unless noted
Summary of the method: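 ME-180 cells carrying a SIE-driven beta-lactamase reporter are stimulated with 40 pM IL-6 for 5 h at 37C in the presence of compound. The 460/530 nm FRET substrate ratio is read after 2.5 h at RT. Data are normalised to 300 pM IL-6 and to 125 nM JAK inhibitor controls.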

[5] = target: Mitogen-activated protein kinase 10 (Mus musculus) (UniProt Q61831); assay: JNK3 AlphaScreen Assay (AID 530; active = well fitted curve in either direction with a large enough effect, not every such curve was filed as active;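 also: kinase came from lysate of stimulated human HepG2 cells; signal reports phosphorylation of biotinylated GST-cJun 1-79 at Ser73 with 10 µM ATP; % is scaled to controls: 0 for no effect and ±100 for the full control effect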)
Summary of the method: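 Compound titrations were preincubated 15 minutes at room temperature with substrate, antibody and pre-activated JNK3-containing HepG2 lysate. Reactions were started with 10 uM ATP and stopped with EDTA-containing bead buffer for AlphaScreen detection.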

[6] = target: 3',5'-cyclic-AMP phosphodiesterase 4B (Homo sapiens) (UniProt Q07343); assay: qHTS Assay for Inhibitors of PDE-IV (AID 607; active = well fitted activation curve with a large enough effect in the main read-out, with a control signal flat, not every such curve was filed as active; also: % of control where 0% means no effect)
Summary of the method: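 HEK293 ACTOne cells with CNG channel (1000/well), endogenous PDE4; membrane potential dye, compounds up to 22.9 uM final. Fluorescence Ex 535/Em 590; RO 20-1724 (100 uM final) as reference.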

[7] = target: Guanine nucleotide-binding protein G(i) subunit alpha-1 (Homo sapiens) (UniProt P63096); assay: qHTS Assay for Inhibitors of RGS12 GoLoco Motif Activity (Green Fluorophore) (AID 879);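 also: 0% = labeled peptide with Gαi1 and full inhibition = labeled peptide alone without protein; negative values mean loss of peptide binding seen as reduced polarization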
Summary of the method: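 Fluorescence polarization assay: 50 nM Gαi1 with 10 nM FITC-labeled RGS12 GoLoco peptide in 10 mM Tris pH 7.5, 150 mM NaCl, 0.1 mM GDP, 0.05% NP40, 10 min at room temperature with compound.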

[8] = target: Cytochrome P450 2C19 (Homo sapiens) (UniProt P33261); assay: qHTS Assay for Inhibitors and Substrates of Cytochrome P450 2C19 (AID 899); also: nearly all actives have a fitted effect of over 60% in size; also: potency is read from the fitted curve at half-maximal effect
Summary of the method: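 Reactions contain 5nM enzyme, 10uM Luciferin-H EGE (KM) and 50mM KPO4; compound preincubates 10 min at 37C, NADPH regeneration starts turnover for 60 min. Luminescence after detection reagent gives activity.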

[9] = qHTS Assay for Identification of Small Molecule Agonists for Thrombopoietin (TPO) Signaling Pathway (AID 917); also: % is scaled to controls: 0 for no effect and ±100 for the full control effect
Summary of the method: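 IL-3-dependent murine pro-B Ba/F3 cells, stably transfected with human TPO receptor and GpIIb-promoter luciferase, are incubated 24 hrs at 37 C with test compound and 26 pM TPO; luciferase signal is read after 10 min at room temperature.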

[10] = target: Muscarinic acetylcholine receptor M1 (Rattus norvegicus) (UniProt P08482); assay: qHTS Assay for Antagonists of Acetylcholine Muscarinic M1 Receptor: Measurement of IP-One Response (AID 944); also: nearly all actives have a fitted effect of over 75% in size
Summary of the method: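 M1-CHO (rat), 2000 cells/well, overnight recovery; cpd 10 min; carbachol EC80 (200 nM), 30 min, HEPES buffer + 50 mM LiCl pH 7.4; IP-One HTRF, Ex 337, Em 620/665 nm.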

[11] = target: Pyruvate kinase (Leishmania mexicana) (UniProt Q27686); assay: qHTS Validation Assay for Inhibitors of Leishmania Mexicana Pyruvate Kinase (AID 945);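 also: 0% = DMSO only neutral control wells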
Summary of the method: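 The enzyme is a highly purified E451W mutant of LmPYK used at 0.2 nM. It converts 0.5 mM PEP and 0.1 mM ADP over 1 h at room temperature; product ATP is quantified by luciferase luminescence relative to DMSO controls.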

[12] = target: Pyruvate kinase PKM (Homo sapiens) (UniProt P14618); assay: qHTS Assay for Activators of Human Muscle Pyruvate Kinase (AID 954; active = well fitted curve in the direction sought with a large enough effect, not every such curve was filed as active;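 also: 0% = uninhibited enzyme and -100% = no enzyme or full thiadiazolimine inhibition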)
Summary of the method: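 Purified human PKM2 (0.1 nM) with 0.5 mM PEP (Km) and 0.1 mM ADP in 50 mM imidazole pH 7.2, KCl, MgCl2, 1 h at room temperature; ATP formed read by coupled luciferase luminescence. Normalized to no-enzyme/110 uM thiadiazolimine inhibition; 0.3 nM enzyme column for activation.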

[13] = target: Alpha-galactosidase A (Homo sapiens) (UniProt P06280); assay: Counterscreen for Glucocerebrosidase Inhibitors: qHTS Assay for Human alpha-Galactosidase at pH 4.5 (AID 992); also: 0% is about no effect
Summary of the method: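 Human enzyme (2 nM) with 80 uM 4-methylumbelliferyl alpha-D-galactopyranoside in 50 mM citric acid, 0.005% Tween-20, pH 4.5, 20 min at room temperature. Compounds 0.7 nM–77 uM; fluorescence Ex 365/Em 440 after pH 10 stop; AC50 from Hill fits.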

[14] = target: alpha-glucosidase (Oryza sativa, rice) (UniProt Q653V4); assay: Counterscreen for Glucocerebrosidase Inhibitors: qHTS Assay for Rice alpha-Glucosidase at pH 5.0 (AID 997);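 also: 0% = full activity with enzyme and -100% = basal without enzyme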
Summary of the method: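 Rice alpha-glucosidase (4 nM final) with 400 uM 4-methylumbelliferyl-alpha-D-glucopyranoside in citrate buffer pH 5.0, 20 min at room temperature, stopped at pH 10; fluorescence 365/440 nm, compounds 0.7 nM–77 uM, AC50 from Hill fits.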

[15] = target: Glucocorticoid receptor (Homo sapiens) (UniProt P04150); assay: GR-GFP Redistribution (AID 450;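 active = compounds whose dose series gives a full or clear partial fitted curve of increased nuclear translocation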; also: potency is read from the fitted curve at half-maximal effect); details: U2OS GR-GFP nuclear translocation, laser cytometry, 2 h
[16] = target: Glucocorticoid receptor (Homo sapiens) (UniProt P04150); assay: GR-EFC Redistribution (AID 451; calls by dose curve; also: potency is read from the fitted curve at half-maximal effect); details: CHO-K1 GR-EFC translocation, beta-gal luminescence, 2 h
Summary of the method: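 Translocation of GR-ED fusion to nuclear EA restores b-gal, read by luminescence after 1 h room-temperature detection. Engineered CHO-K1 biosensor cells, 1,000/well, exposed 2 h at 37 C to titrations up to 46 uM final.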

[17] = target: Cytochrome P450 3A4 (Homo sapiens) (UniProt P08684); assay: qHTS Assay for Activators of Cytochrome P450 3A4 (AID 885); also: nearly all actives have a fitted effect of over 65% in size
Summary of the method: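 Human CYP3A4 (20 nM) with Luciferin-PPXE at 25 uM (its KM) in 200 mM KPO4; 10 min compound preincubation, then NADPH regeneration and 60 min reaction at RT. Luciferin read by luminescence; normalized to 57 uM ketoconazole full inhibition.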

[18] = target: Cytochrome P450 2C9 (Homo sapiens) (UniProt P11712); assay: qHTS Assay for Inhibitors and Substrates of Cytochrome P450 2C9 (AID 883); also: % is scaled to controls: 0 for no effect and ±100 for the full control effect; nearly all actives have a fitted effect of over 60% in size
Summary of the method: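 Turnover of Luciferin-H (100uM, KM) by 10nM human CYP2C9 was measured over 60 min at 37C with NADPH regeneration; inhibitors and some substrates reduce luminescence. Data normalized to sulphaphenazole 57uM.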

[19] = target: Muscarinic acetylcholine receptor M1 (Rattus norvegicus) (UniProt P08482); assay: qHTS Assay for Antagonists of Acetylcholine Muscarinic M1 Receptor: Kinetic Measurement of Intracellular Calcium Response (AID 943); also: nearly all actives have a fitted effect of over 75% in size; also: potency is read from the fitted curve at half-maximal effect;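 as to activity change, negative = inhibition: Fluo-4 calcium signal as peak divided by basal fluorescence over 4 min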
Summary of the method: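 Rat M1-CHO cells, 2000/well, overnight → Fluo-4 no-wash dye with probenecid, 1 h 37C → compound 10 min, room temp → basal read 6 s → carbachol EC80 (100 nM) → 4 min kinetic read; peak/basal.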

[20] = target: Cytochrome P450 2D6 (Homo sapiens) (UniProt P10635); assay: qHTS Assay for Inhibitors and Substrates of Cytochrome P450 2D6 (AID 891); also: nearly all actives have a fitted effect of over 60% in size; also: potency is read from the fitted curve at half-maximal effect
Summary of the method: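 Human CYP2D6 (5 nM) with 30 uM Luciferin-ME EGE (at Km) in 100 mM KPO4, compound preincubated 10 min, then NADPH regeneration system for 60 min at room temperature. Luciferin read by luminescence; normalized to 1.43 uM quinidine.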

Chain of Pyruvate kinase (Leishmania mexicana) (Q27686 2-499 E452W): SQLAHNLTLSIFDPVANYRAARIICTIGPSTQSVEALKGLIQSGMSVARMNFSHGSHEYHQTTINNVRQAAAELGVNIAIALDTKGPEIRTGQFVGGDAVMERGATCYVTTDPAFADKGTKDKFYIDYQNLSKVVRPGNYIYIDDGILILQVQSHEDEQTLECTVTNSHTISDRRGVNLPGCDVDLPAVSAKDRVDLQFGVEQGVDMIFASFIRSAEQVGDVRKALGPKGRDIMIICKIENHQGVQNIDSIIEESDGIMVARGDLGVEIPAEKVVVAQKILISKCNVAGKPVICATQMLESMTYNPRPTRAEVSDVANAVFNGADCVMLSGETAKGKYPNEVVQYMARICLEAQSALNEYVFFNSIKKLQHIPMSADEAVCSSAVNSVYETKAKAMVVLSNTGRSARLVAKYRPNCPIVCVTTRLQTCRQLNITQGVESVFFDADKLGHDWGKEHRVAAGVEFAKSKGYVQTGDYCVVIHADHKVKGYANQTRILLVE
Chain of Cytochrome P450 3A4 (Homo sapiens) (P08684 whole entry, looked up): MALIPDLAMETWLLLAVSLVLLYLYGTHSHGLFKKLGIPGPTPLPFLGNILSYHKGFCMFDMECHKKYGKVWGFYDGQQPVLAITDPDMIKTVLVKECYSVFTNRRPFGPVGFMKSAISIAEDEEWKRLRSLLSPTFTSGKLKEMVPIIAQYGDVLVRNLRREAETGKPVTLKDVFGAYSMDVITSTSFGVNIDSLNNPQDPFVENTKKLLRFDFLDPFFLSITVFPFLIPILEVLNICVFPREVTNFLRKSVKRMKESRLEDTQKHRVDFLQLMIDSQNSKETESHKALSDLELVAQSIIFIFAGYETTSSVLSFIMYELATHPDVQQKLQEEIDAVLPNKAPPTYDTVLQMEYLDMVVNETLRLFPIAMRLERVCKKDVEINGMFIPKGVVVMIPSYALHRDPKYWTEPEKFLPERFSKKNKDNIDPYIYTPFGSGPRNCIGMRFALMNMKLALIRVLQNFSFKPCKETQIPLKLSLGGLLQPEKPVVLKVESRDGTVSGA
Chain of Muscarinic acetylcholine receptor M1 (Rattus norvegicus) (P08482 whole entry, looked up): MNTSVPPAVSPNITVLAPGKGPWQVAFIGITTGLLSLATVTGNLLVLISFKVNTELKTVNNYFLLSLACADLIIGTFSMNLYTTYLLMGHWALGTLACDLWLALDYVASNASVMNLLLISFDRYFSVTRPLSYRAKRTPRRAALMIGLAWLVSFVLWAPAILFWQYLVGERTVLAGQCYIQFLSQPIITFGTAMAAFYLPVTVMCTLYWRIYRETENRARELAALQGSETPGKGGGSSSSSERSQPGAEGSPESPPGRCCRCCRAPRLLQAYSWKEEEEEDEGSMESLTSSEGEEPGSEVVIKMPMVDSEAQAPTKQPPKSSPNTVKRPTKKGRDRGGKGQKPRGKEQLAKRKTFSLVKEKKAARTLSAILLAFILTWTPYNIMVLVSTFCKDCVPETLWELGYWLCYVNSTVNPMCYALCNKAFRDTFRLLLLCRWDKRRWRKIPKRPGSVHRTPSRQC
Chain of Alpha-galactosidase A (Homo sapiens) (P06280 whole entry, looked up): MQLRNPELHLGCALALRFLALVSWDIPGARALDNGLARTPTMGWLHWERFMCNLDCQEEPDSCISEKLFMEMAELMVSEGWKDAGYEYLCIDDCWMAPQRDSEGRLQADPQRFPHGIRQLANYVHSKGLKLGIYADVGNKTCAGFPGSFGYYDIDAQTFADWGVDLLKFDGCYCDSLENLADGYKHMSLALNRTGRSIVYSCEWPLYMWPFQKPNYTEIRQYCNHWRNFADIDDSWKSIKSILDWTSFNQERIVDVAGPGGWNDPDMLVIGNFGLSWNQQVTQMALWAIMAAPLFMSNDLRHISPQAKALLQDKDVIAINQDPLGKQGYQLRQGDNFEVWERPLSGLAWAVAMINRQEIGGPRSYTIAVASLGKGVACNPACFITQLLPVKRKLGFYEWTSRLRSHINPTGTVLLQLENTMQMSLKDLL
Chain of Glucocorticoid receptor (Homo sapiens) (P04150 whole entry, looked up, the tested form may be a part): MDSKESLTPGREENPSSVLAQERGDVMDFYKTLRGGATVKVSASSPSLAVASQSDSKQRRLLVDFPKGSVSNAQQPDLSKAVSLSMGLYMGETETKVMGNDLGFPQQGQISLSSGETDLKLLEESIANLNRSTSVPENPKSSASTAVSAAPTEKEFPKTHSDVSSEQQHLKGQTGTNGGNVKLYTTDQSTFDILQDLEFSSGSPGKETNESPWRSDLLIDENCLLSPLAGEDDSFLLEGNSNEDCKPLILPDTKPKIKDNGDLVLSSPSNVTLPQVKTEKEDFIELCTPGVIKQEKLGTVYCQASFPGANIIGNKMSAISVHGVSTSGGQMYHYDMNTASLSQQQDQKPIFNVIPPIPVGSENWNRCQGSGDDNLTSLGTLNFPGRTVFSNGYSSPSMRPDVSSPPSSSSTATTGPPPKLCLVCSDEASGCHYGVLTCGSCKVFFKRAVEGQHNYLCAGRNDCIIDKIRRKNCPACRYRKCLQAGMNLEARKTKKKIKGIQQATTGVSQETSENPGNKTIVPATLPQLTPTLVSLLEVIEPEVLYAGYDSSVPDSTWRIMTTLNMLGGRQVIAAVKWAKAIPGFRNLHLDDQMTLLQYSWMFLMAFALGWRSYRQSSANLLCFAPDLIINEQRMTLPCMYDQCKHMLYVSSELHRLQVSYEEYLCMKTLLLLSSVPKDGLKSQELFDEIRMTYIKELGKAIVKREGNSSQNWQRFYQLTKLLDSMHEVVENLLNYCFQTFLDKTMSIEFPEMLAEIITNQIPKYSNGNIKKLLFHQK
Chain of 3',5'-cyclic-AMP phosphodiesterase 4B (Homo sapiens) (Q07343 whole entry, looked up): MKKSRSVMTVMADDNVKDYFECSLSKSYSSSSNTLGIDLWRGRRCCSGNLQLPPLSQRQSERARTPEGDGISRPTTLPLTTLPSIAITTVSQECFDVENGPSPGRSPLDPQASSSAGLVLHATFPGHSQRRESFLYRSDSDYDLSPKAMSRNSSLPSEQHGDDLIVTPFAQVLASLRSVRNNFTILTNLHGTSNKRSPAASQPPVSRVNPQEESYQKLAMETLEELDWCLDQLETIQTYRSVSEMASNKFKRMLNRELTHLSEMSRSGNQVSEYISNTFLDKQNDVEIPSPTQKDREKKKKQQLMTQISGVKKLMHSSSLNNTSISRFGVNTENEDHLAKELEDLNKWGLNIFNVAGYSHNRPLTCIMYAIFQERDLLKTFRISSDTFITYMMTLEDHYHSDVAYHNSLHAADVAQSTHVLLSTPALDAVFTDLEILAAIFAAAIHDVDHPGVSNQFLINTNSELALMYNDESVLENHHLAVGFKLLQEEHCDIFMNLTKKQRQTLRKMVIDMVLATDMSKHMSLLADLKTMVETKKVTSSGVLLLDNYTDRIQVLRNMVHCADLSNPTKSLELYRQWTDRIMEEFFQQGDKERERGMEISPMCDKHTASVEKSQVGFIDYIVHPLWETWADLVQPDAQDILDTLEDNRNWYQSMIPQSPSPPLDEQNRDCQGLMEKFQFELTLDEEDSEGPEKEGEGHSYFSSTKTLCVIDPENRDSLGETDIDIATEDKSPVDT
Chain of Pyruvate kinase PKM (Homo sapiens) (P14618 whole entry, looked up): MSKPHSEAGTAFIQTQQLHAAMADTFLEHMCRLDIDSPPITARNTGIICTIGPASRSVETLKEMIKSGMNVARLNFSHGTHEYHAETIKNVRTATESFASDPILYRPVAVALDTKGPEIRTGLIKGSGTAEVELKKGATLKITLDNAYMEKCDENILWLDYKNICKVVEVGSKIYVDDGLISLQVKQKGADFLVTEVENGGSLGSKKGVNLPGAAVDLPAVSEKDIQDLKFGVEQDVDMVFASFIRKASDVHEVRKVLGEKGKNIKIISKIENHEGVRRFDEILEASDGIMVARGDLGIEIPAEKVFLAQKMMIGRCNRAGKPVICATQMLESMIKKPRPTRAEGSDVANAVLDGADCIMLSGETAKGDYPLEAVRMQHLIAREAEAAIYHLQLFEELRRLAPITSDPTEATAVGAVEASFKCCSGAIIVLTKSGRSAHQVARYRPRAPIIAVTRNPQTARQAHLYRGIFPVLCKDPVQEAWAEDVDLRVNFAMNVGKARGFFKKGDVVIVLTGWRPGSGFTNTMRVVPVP
Chain of Cytochrome P450 2C19 (Homo sapiens) (P33261 whole entry, looked up): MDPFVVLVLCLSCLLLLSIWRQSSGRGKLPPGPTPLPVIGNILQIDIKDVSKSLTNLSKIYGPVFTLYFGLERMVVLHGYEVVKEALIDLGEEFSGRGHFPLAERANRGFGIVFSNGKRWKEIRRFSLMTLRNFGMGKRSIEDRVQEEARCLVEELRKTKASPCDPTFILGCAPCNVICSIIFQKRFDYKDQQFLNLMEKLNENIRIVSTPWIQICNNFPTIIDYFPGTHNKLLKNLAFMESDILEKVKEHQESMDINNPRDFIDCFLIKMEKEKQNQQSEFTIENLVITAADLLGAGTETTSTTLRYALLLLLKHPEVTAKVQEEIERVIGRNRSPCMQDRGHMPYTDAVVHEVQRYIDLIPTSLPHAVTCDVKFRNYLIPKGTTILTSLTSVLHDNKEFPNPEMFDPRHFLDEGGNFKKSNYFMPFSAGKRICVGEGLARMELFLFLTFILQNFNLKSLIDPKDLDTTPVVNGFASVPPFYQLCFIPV
Chain of Cytochrome P450 1A2 (Homo sapiens) (P05177 whole entry, looked up): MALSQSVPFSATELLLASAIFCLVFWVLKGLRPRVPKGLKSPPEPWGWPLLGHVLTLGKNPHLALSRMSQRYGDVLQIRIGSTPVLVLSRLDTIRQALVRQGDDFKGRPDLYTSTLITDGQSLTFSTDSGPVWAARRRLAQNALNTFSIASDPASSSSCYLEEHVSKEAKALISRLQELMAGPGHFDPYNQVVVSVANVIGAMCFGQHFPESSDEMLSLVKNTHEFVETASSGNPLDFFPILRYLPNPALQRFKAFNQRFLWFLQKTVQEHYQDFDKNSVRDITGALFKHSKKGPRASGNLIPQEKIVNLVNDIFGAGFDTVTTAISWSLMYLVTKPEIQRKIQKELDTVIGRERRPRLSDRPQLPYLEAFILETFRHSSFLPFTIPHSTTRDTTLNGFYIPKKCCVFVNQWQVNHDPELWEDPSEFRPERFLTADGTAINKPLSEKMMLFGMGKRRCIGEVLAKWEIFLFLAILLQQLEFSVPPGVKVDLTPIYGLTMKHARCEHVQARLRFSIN

C[C@H](N)C(=O)OC(C)(C)Cc1ccc(Cl)cc1
inactive: activity change, negative = inhibition [1] 9.46% [at 38 µM] | activity change, negative = inhibition [3] 18.9% [at 38 µM] | activity, negative = inhibition [4] 24.9% [at 38 µM] | Potency [5] | Potency [6] | outcome [7] | outcome [9] | Potency [10] | outcome [11] | outcome [12] | outcome [13] | Potency [14]
active: Potency [2] 0.631 µM | Potency [8] 3.98 µM

COC(=O)[C@H](N)Cc1ccc(Cl)cc1
active: Potency [2] 3.16 µM
inactive: activity change, negative = inhibition [1] 4.51% [at 38 µM] | activity change, negative = inhibition [3] 3.08% [at 38 µM] | Potency [15] > 46 µM | Potency [16] > 46 µM | Potency [5] | Potency [6] | outcome [7] | Potency [17] | outcome [9] | Potency [10] | outcome [11] | outcome [12] | outcome [13] | Potency [14]

Nc1c2c(nc3ccccc13)CCC[C@H]2O
active: Potency [2] 10 µM
inactive: activity change, negative = inhibition [1] 1.75% [at 38 µM] | activity change, negative = inhibition [3] 0.441% [at 38 µM] | Potency [15] > 46 µM | Potency [16] > 46 µM | Potency [5] | Potency [6] | outcome [7] | Potency [18] | outcome [9] | Potency [19] | Potency [10] | outcome [11] | outcome [12] | outcome [13] | Potency [14]

CC(=O)[C@@H]1CC[C@@H]2[C@@H]3CC=C4C[C@H](OS(=O)(=O)O)CC[C@@]4(C)[C@H]3CC[C@]21C
inactive: activity change, negative = inhibition [1] 12.4% [at 38 µM] | Potency [2] | activity change, negative = inhibition [3] 1.64% [at 38 µM] | Potency [15] > 46 µM | Potency [16] > 46 µM | Potency [5] | Potency [6] | outcome [7] | outcome [9] | Potency [19] | outcome [11] | outcome [12] | outcome [13] | Potency [14]

N=C(N)SCc1cccc2c(=O)cc(-c3ccccc3)oc12
inactive: activity change, negative = inhibition [1] 28% | activity change, negative = inhibition [3] -23% | Potency [15] > 46 µM | Potency [16] > 9.22 µM | Potency [5] | Potency [6] | Potency [17]
active: Potency [2] 0.126 µM | Potency [20] 2.51 µM

Cc1ccc(C(=O)O[C@@H](C(=O)O)[C@@H](OC(=O)c2ccc(C)cc2)C(=O)O)cc1 (tested in a mixture with another compound)
inactive: activity change, negative = inhibition [1] -1.5% [at 38 µM] | Potency [2] | activity change, negative = inhibition [3] 0.143% [at 38 µM] | activity, negative = inhibition [4] 0.98% [at 38 µM] | Potency [6] | outcome [7] | outcome [9] | Potency [10] | outcome [11] | outcome [13] | Potency [14]

Nc1ccn([C@H]2CC[C@H](CO)O2)c(=O)n1
inactive: activity change, negative = inhibition [1] 15.8% [at 38 µM] | Potency [2] | activity change, negative = inhibition [3] 5.71% [at 38 µM] | activity, negative = inhibition [4] -0.228% [at 38 µM] | Potency [5] | Potency [6] | Potency [18] | Potency [20] | Potency [8]

CC[C@H](C)[C@@H]1O[C@]2(CC[C@@H]1C)C[C@H]1C[C@H](CC=C(C)[C@@H](O[C@H]3C[C@H](OC)[C@H](O[C@H]4C[C@H](OC)[C@H](O)[C@H](C)O4)[C@H](C)O3)[C@@H](C)C=CC=C3CO[C@@H]4[C@@H](O)C(C)=C[C@H](C(=O)O1)[C@@]34O)O2
inactive: activity change, negative = inhibition [1] -14% [at 38 µM] | Potency [2] | activity change, negative = inhibition [3] -10.6% [at 38 µM] | Potency [15] > 46 µM | Potency [16] > 46 µM | Potency [6] | Potency [17] | outcome [11] | outcome [12] | outcome [13] | Potency [14]

O=S(=O)(NCCNC/C=C\c1ccc(Br)cc1)c1cccc2cnccc12
inactive: activity change, negative = inhibition [1] 2.61% [at 38 µM] | activity change, negative = inhibition [3] -7.5% [at 38 µM] | Potency [15] > 46 µM | Potency [16] > 46 µM | Potency [5] | outcome [7] | outcome [11] | outcome [12] | outcome [13] | Potency [14]
active: Potency [2] 2 µM | Potency [19] 14.1 µM

CO/N=C(\C(=O)N[C@@H]1C(=O)N2C(C(=O)[O-])=C(C[N+]3(C)CCCC3)CS[C@@H]12)c1csc(N)n1
inactive: activity change, negative = inhibition [1] 2.79% [at 17.2 µM] | Potency [2] | activity change, negative = inhibition [3] -16.9% [at 17.2 µM] | activity, negative = inhibition [4] 11.5% [at 17.2 µM] | Potency [5] | Potency [6]

C[C@@H](C(=O)O)c1ccc(C[C@@H]2CCCC2=O)cc1
inactive: activity change, negative = inhibition [1] 14.5% [at 38 µM] | Potency [2] | activity change, negative = inhibition [3] 11.1% [at 38 µM] | activity, negative = inhibition [4] 8.58% [at 38 µM] | Potency [5] | Potency [6] | outcome [7] | Potency [8] | outcome [9] | Potency [10] | outcome [11] | outcome [12] | outcome [13] | Potency [14]

CN1[C@@H]2CC[C@H]1CC(NC(=O)c1nn(C)c3ccccc13)C2 (stereo partly specified)
inactive: activity change, negative = inhibition [1] -1.02% [at 38 µM] | Potency [2] | activity change, negative = inhibition [3] -9.68% [at 38 µM] | Potency [15] > 46 µM | Potency [16] > 46 µM | Potency [5] | Potency [6] | outcome [7] | outcome [9] | Potency [19] | Potency [10] | outcome [11] | outcome [12] | outcome [13] | Potency [14]
